Pf gamet viab – P. falciparum stage V gametocyte viability inhibition | 0.065% of 150,000 active | P. falciparum stage V gametocytes, ATP luminescence, 24 h | AID 743093 | inhibition, % at 10.9 µM;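 active = inhibition above the mean plus 3 SD of compounds within the control limits, set per campaign, cut at about 38% in these data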
Bim-Mcl-1 – human Bim-Mcl-1 interaction inhibition; Q07820; Bead-based flow cytometry, Bim peptide-Mcl-1 binding; inhibition, % at 10 µM; 0.1% of 190,000 active; in the data active = inhibition above about 40%
Mcl1 Noxa PPI – Mcl-1/Noxa interaction inhibition; Q07820; TR-FRET Mcl-1/Noxa peptide binding, 2 h; AID 1022; 1.5% of 220,000 active; inhibition, % at 21.7 µM;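 active = compounds that cut the protein-peptide binding signal by more than 50% relative to plate controls in a single-dose test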;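 note: His-tagged Mcl-1 with rhodamine Noxa BH3 peptide and terbium anti-His antibody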
14-3-3 Bad PPI – disrupts binding of bovine 14-3-3 zeta to phospho-Bad peptide; 0.71% of 220,000 active; TR-FRET 14-3-3zeta/Dy647-pBad peptide displacement, 1 h; inhibition, % at 21.7 µM;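 active = inhibition above about 70%, limit read from the data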
Mcl1 Bid PPI – disrupts binding of human Mcl-1 to Bid peptide; TR-FRET Mcl-1/Bid-Dy647 peptide binding, 1536-well; inhibition, % at 21.7 µM; 0.97% of 220,000 active; AID 1021;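 active = compounds that cut the binding signal by more than half at the single screening dose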;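 note: His-tagged Mcl-1 with europium anti-His antibody binding Bid BH3 peptide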
eIF4E-4G inh – blocks eIF4E binding to eIF4G | P63073+Q04637 | TR-FRET eIF4E-eIF4GI(517-606) binding, 2 h | inhibition, % at 21.7 µM | 0.37% of 220,000 active | AID 782;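 active = inhibition above about 30%, limit read from the data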
Target sequence (P63073 whole entry, looked up): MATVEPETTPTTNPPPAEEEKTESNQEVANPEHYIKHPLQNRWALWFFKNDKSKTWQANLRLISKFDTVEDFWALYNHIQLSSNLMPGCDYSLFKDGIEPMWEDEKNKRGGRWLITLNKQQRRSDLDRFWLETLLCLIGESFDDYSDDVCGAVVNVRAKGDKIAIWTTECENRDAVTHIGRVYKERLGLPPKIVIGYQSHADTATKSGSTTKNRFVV
Target sequence (Q04637 whole entry, looked up): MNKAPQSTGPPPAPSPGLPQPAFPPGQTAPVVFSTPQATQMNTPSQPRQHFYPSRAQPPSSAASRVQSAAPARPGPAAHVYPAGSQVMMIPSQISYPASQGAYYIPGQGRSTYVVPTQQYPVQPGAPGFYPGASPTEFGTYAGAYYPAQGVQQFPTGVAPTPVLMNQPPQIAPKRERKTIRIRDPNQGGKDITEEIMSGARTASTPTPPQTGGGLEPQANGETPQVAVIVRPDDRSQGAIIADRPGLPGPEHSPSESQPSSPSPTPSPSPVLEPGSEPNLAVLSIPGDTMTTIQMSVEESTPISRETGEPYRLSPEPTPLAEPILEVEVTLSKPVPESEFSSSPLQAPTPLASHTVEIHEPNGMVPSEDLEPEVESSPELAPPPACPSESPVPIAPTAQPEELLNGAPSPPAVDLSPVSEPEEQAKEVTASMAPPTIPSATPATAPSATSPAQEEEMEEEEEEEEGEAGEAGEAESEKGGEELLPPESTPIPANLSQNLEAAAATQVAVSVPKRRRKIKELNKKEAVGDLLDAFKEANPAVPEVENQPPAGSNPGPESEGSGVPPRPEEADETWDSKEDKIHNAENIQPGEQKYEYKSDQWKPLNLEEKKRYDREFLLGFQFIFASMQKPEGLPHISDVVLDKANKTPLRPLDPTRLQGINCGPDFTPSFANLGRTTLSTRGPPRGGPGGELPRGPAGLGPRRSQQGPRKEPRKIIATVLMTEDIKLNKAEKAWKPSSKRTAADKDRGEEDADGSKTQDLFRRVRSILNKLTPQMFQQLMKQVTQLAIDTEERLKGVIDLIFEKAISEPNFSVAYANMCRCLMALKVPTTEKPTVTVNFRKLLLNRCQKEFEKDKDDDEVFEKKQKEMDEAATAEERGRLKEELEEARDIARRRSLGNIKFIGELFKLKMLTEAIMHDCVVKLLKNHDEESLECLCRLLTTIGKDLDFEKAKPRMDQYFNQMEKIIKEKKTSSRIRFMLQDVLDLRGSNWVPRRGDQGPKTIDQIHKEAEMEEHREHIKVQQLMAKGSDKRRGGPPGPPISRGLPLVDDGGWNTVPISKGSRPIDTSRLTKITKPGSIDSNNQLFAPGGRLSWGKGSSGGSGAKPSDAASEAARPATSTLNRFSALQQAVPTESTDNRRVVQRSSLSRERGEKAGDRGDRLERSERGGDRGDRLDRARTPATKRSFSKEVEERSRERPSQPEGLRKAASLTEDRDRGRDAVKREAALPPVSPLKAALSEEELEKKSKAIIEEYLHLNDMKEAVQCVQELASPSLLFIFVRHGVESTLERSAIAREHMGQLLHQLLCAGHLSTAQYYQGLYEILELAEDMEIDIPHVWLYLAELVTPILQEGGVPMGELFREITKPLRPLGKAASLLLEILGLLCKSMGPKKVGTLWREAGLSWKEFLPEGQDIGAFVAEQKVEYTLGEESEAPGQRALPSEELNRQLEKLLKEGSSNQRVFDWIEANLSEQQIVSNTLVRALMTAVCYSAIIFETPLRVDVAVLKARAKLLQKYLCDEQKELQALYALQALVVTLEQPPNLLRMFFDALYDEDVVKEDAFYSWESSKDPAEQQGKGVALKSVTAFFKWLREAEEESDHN
Hits are given with their value; i = inactive; nt = no result given. In the library only some 2.7% were active in any assay of this set; here they are far more common.

SMILES | Pf gamet viab | Bim-Mcl-1 | Mcl1 Noxa PPI | 14-3-3 Bad PPI | Mcl1 Bid PPI | eIF4E-4G inh
CCCC(c1nnnn1C1CCCCC1)N1CCN(C2CCCC2)CC1 (configuration not stated) | i | i | i | i | 51 | i
CCOC(=O)c1c(C)[nH]c(C(=O)COC(=O)/C=C/c2ccc3c(c2)OCO3)c1C | nt | i | i | i | 56 | i
CCOC(=O)c1cc(-c2ccccc2)sc1NC(=O)COC(=O)c1cccc(S(N)(=O)=O)c1 | i | i | i | 73.1 | i | i
COc1ccc(C(=O)Nc2cc(C)on2)cc1S(=O)(=O)N1CC(c2ccccc2)CC1=O (configuration not stated) | i | i | i | 90 | i | i
CNc1nc(-c2ccccc2)[n+](-c2ccc(C)cc2)s1 | nt | i | i | i | i | 39.5
Cc1cccc(NC(=O)CSc2nnc(-c3ccco3)c(-c3ccco3)n2)c1 | i | i | 96 | i | i | i
COc1ccc(CC(=O)OCC(=O)NCc2ccccc2Cl)cc1 | i | i | i | i | i | i
CCN(CCO)c1ncnc2c1sc1nc(C(C)C)c3c(c12)CC(C)(C)OC3 | i | i | i | i | i | i
CCCCOCC1CN(c2ccccc2)C(=O)CS1 (configuration not stated) | nt | i | i | i | i | i
O=C(CSc1nc2nn(-c3ccccc3)c(=O)c-2c2n1CCCCC2)NCCc1ccccc1 | i | i | 55 | i | i | i
CC#C[C@]1(O)CC[C@H]2[C@@H]3CCC4=CC(=O)CCC4=C3[C@@H](c3ccc(N(C)C)cc3)C[C@@]21C | nt | i | 67 | i | i | i
N#Cc1c(NC(=O)c2ccccc2Cl)n(Cc2ccccc2)c2nc3ccccc3nc12 | i | i | 70.0 | i | i | i
C=CCNC(=S)NC(=O)c1oc2ccccc2c1C | i | i | i | i | i | i
CNC(=O)N(C1=NCC(C)(C)S1)c1ccc(F)c(Cl)c1 | nt | i | i | i | i | i
CCCOc1ccc(C(=O)NCC(c2ccco2)N(C)C)cc1OC (configuration not stated) | nt | i | i | i | 95 | i
CC(C)(C)C(=O)Nc1ccnc(-c2cccnc2)n1 | nt | i | i | i | i | i
O=C(NC1=NCCCCC1)c1cccc2ccccc12 | i | i | i | i | i | i
COc1cc(Cl)c(C)cc1NC(=O)CSc1ccc(C)cc1 | nt | i | i | i | i | i
C=CCn1c(SCC(=O)NNC(=O)Nc2ccc(C)cc2)nnc1-c1ccccc1 | i | nt | i | i | i | i
CCC(C)NS(=O)(=O)c1ccc(NC(=O)CNCc2cccs2)cc1 (configuration not stated) | i | nt | nt | nt | nt | nt
Nc1nc(SCc2ccc([N+](=O)[O-])cc2)nc2nc3c(cc12)CCCC3 | i | i | i | i | 79 | i
C=CCNC(=O)c1onc(CSc2ccc(F)cc2)c1C(=O)NCCOC | i | i | i | i | i | i
O=C(CCc1nnc(C2CCCCC2)o1)N1CCCCC1CCn1cccn1 (configuration not stated) | i | i | i | i | i | i
O=C(O)c1ccccc1/C=N/NC(=O)c1cc(-c2ccco2)nc2ccccc12 | i | nt | 99 | i | i | 45
CC(C)(C)c1nc(NCCN2CCOCC2)c2nnn(Cc3ccccc3Cl)c2n1 | nt | 41 | i | i | i | i
SMILES | Pf gamet viab | Bim-Mcl-1 | Mcl1 Noxa PPI | 14-3-3 Bad PPI | Mcl1 Bid PPI | eIF4E-4G inh
Cc1ccc2[nH]c3c(c2c1)CCN(C)C3 | i | nt | nt | nt | nt | nt
Cc1ccc2nc3c(c(Nc4ccc5c(c4)OCCO5)c2c1)CCC3 | i | i | 56 | i | i | i
CC(C)(C)c1ccc(/C=C/C(=O)c2ccc(NC3=NCCCS3)cc2)cc1 | i | i | i | i | i | i
CN(C)c1c(-c2ccccc2)cc(-c2ccccc2)[nH]c1=O | nt | nt | i | i | i | i
CCn1cc(C(=O)OCC(=O)c2cc(C)n(-c3ccccc3)c2C)c(=O)c2ccc(C)nc21 | i | i | i | i | i | i
CC(Oc1ccc2ccc(=O)oc2c1)C(=O)c1ccccc1 (configuration not stated) | i | i | i | i | 52 | i
COC(=O)c1ccc(COC(=O)CNS(=O)(=O)c2ccc(C)cc2)cc1 | i | i | i | i | i | i
C=CCc1ccccc1OCC(O)CN1CCN(c2ccc(C)cc2)CC1 (configuration not stated) | i | i | i | 72.3 | i | i
Cc1ccccc1NC(=O)CSc1ccc(-c2ccco2)nn1 | i | i | i | i | i | i
CCOC(=O)C1=C(CP(=O)(c2ccccc2)c2ccccc2)NC(=O)NC1c1ccc(OC)cc1 (configuration not stated) | i | 74 | i | i | i | i
CCCCCC(=O)NN=C1CCN(Cc2ccccc2)CC1 | i | i | i | i | i | i
CCN(CC)c1ccc(NC(=O)Nc2ccc(C(C)=O)cc2)cc1 | nt | i | 97 | i | i | i
Nc1c(C(=O)NCc2cccnc2)sc(=S)n1-c1ccccc1 | i | i | i | i | i | 32.6
C=C1C(=O)[C@@]23[C@H](O)C[C@@H]4C(C)(C)CC[C@H](O)[C@@]4(C)[C@@H]2CC[C@@H]1[C@H]3O | nt | i | i | i | i | i
CC(=O)NC(=S)Nc1ccc(-c2nc3ccc(C)cc3s2)cc1 | i | i | i | i | i | i
COc1ccc(C(=O)NCC(=O)NCC(c2ccco2)N(C)C)cc1OC (configuration not stated) | nt | i | i | i | i | i
c1cncc(-c2nn3c(Cn4nnc5ccccc54)nnc3s2)c1 | nt | i | i | i | i | i
COc1ccccc1C1C2=C(N=c3s/c(=C/c4cccc(OCC(=O)O)c4)c(=O)n31)c1ccccc1CC2 (configuration not stated) | i | i | 107.0 | i | 81.9 | i
COc1ccc(N2CCN(C(=O)C3CCN(S(=O)(=O)c4ccc(F)cc4)CC3)CC2)cc1 | i | i | i | i | i | i
COC(=O)c1ccc(COC(=O)c2ccc(CS(=O)(=O)c3ccc(C)cc3)cc2)cc1 | i | i | i | i | 80.9 | i
CCCCn1c(NC(=O)c2ccccc2Cl)c(C#N)c2nc3ccccc3nc21 | i | i | i | i | i | i
O[C@@H](CNC[C@H](O)c1ccccc1)c1ccccc1 | nt | i | i | i | i | i
COc1ccc(-c2cnnc(N/N=C/c3ccc(O)c(O)c3)n2)cc1 | i | i | i | i | i | i
O=c1nc2s/c(=C\c3ccco3)c(=O)n2nc1Cc1ccc(F)cc1 | i | i | 64.6 | i | i | i
O=C(O[C@@H]1Cc2c(O)cc(O)cc2O[C@@H]1c1cc(O)c(O)c(O)c1)c1cc(O)c(O)c(O)c1 | nt | i | 95 | i | i | i
SMILES | Pf gamet viab | Bim-Mcl-1 | Mcl1 Noxa PPI | 14-3-3 Bad PPI | Mcl1 Bid PPI | eIF4E-4G inh
CN(C(=O)COc1ccc(Cl)cc1Cl)c1nnc(C23CC4CC(CC(C4)C2)C3)s1 | nt | i | i | i | i | i
O=C(N/N=C/c1cc(Br)c(Br)o1)c1ccc2c(c1)OCCO2 | i | nt | 57 | i | i | i
CCSc1nc2nn(-c3ccccc3)c(=O)c-2c2n1CCCCC2 | nt | i | i | i | i | i
CCOC(=O)C1CCN(C(c2ccccn2)c2c(C)[nH]c3ccccc23)CC1 (configuration not stated) | nt | i | 59 | i | i | i
Cc1ccc(Nc2nnc(SCC(=O)NC3CCS(=O)(=O)C3)s2)c(C)c1 (configuration not stated) | nt | i | i | i | i | i
O=C(COc1ccc(Cl)cc1)Nc1ccc(Cl)cn1 | nt | i | i | 82 | i | i
Cc1ccc(S(=O)(=O)C(C#N)c2nc3ccccc3nc2N2CC(C)OC(C)C2)cc1C (configuration not stated) | i | i | i | i | i | i
NC(=O)c1ccc(Nc2nnc(-c3ccc(O)cc3)c3ccccc23)cc1 | i | i | 52 | i | i | i
